# Assay results taken from PubChem BioAssay AID504467 (National Center for Advancing Translational Sciences (NCATS), 2011).
# Screen size: about 330,000 compounds; about 7,700 (2.3%) were called active. Roughly 26% stayed inconclusive and do not appear here. What follows is part of a selection rich in actives, with near analogues and random picks from the rest. A number with no mark means an inactive call. Calls follow the shape of the dose curve; as a rule, active = well fitted inhibition curve with a large enough effect; inconclusive = small, poorly fitted or top-dose-only effect, or effect the other way; inactive = flat fitted curve, though single readings scatter.
# Test: qHTS screen for small molecules that inhibit ELG1-dependent DNA repair in human embryonic kidney (HEK293T) cells expressing luciferase-tagged ELG1; also: nearly all actives have a fitted effect of over 55% in size
# Details: HEK293T ELG1-luciferase reporter, luminescence, 16 h, DNA damage induced by 5-fluorouridine; series mostly up to 46.1 µM; activity change, negative = inhibition: at the top concentration
# In short: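 Overnight (16 hr) co-exposure of 2,000 cells/well to 5-fluorouridine and compound at 37 °C preceded detection. Luciferase was quantified via ONE-Glo luminescence; loss of signal denotes inhibition.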
# % is scaled to controls: 0 for no effect and ±100 for the full control effect; potency is read from the fitted curve at half-maximal effect.
SMILES,"activity change, negative = inhibition",Potency
COc1ccc(CCNC(=O)COC(=O)c2cc(=O)c3ccccc3o2)cc1,10.5%,
Cc1cc(NC(=O)CSc2nnc(-c3ccco3)n2N)no1,14.5%,
O=C(c1ccccc1)c1ccc(OCC(O)CN2CCCC2)cc1 (stereo not drawn),-15%,
COc1cc(C(=O)NCc2ccc(-n3cccc3)cc2)cc(OC)c1OC,14.2%,
Cc1ccccc1NC(=O)NC1(C(=O)N2CCCC2)CCCCC1,-5.66%,
COc1ccc(OC)c(NC(=O)COC(=O)Cc2ccsc2)c1,-0.0729%,
Cc1cccc(N(C(=O)c2sc(C)nc2C)C(C(=O)NCC2CCCO2)c2ccccc2)c1 (stereo not drawn),-6.84%,
CC(C(=O)c1ccc(-c2ccccc2)cc1)[n+]1cccc(Br)c1 (stereo not drawn),1.43%,
COc1ccc(S(=O)(=O)N2CCOCC2)cc1NC(=O)CSc1nnc(NC2CC2)s1,12.9%,
Cc1ccc(N(CC(=O)Nc2cccc(N(C)S(C)(=O)=O)c2)S(C)(=O)=O)cc1,,6.51 µM (active)
CCCc1nc(SCC(=O)Nc2ccccc2OC)c2c(=O)n(C)c(=O)n(C)c2n1,,23.1 µM (active)
Cc1ccc(CN2CC(C(=O)NNC(=O)Cn3ccc(C(F)(F)F)n3)CC2=O)cc1 (stereo not drawn),-0.475%,
COc1ccccc1N1CCN(C(=O)c2ccc(NC3=NC4CS(=O)(=O)CC4S3)cc2)CC1 (stereo not drawn),7.13%,
CC(C(=O)N1CCc2ccccc21)N(C)CC(=O)Nc1ccc(F)cc1 (stereo not drawn),-4.18%,
CCN(CC)S(=O)(=O)c1ccc(N(C)Cc2ccc(C(F)(F)F)cc2)nc1,-28.6%,
COc1cc(C(=O)NCC(=O)N2CC=C(c3ccccc3)CC2)cc(OC)c1OC,0%,
Cc1ccc(OCC(=O)N/N=C\c2ccco2)c(C)c1,20.9%,
Nc1nnc(SCC(=O)Nc2ccc3nc(SCC(=O)Nc4ccccc4)sc3c2)s1,,1.84 µM (active)
COCCCNC(=O)CC1C[C@H](C(=O)N2CCCCC2)[C@@]2(CCc3ccccc3)c3[nH]c4ccccc4c3CCN2C1=O (stereo partly drawn),7.79%,
COc1cc(NC(=O)c2[nH]cnc2C(N)=O)cc(C(=O)Nc2cccc(C(F)(F)F)c2)c1,,5.8 µM (active)
COc1cc(C(=O)Nc2oc(-c3ccccc3)c(-c3ccccc3)c2C#N)cc(OC)c1OC,,23.1 µM (active)
CN(C)S(=O)(=O)c1ccc(N2CCCC2)c(C(=O)Nc2ccc(Br)cc2F)c1,-7.6%,
OC(COc1ccc(F)cc1Cl)CN1CCc2ccccc2C1 (stereo not drawn),1.72%,
CSc1ncccc1C(=O)Nc1cccc(S(=O)(=O)N2CCOCC2)c1,13.4%,
Cc1ccc(C)c(S(=O)(=O)N2CCN(C(=O)Nc3ccccc3)CC2)c1,-17.6%,

SMILES,"activity change, negative = inhibition",Potency
CCOc1ccc(CN2CCCN(C)CC2)cc1,9.71%,
Cc1cccc(CSc2nc3c(c(=O)n2C)SCC3)c1,,14.6 µM (active)
COc1ccc(C(=O)NCC(=O)N/N=C/c2ccc([N+](=O)[O-])s2)cc1OC,,8.2 µM (active)
CCCn1c(CCNc2nc(-c3ccc(OC)cc3)cs2)nc2ccccc21,-26%,
COc1ccc(N(Cc2cc3ccc(C)cc3[nH]c2=O)S(=O)(=O)c2ccccc2)cc1,-22.6%,
CCCN(CC1CC1)C(=S)NC(=O)c1ccccc1Br,-17.4%,
O=C1CCC/C=C/C[C@@H](CC(=O)N(CCO)Cc2ccccc2)C(=O)NC[C@H](c2ccccc2)O1,17%,
COc1ccc(CCNC(=O)CSc2nc3[nH]ncc3c(=O)n2-c2cccc(C(F)(F)F)c2)cc1OC,-14.2%,
COc1ccc(Nc2cc(C)nc(-n3nc(C)cc3C)n2)cc1,9.95%,
CCN(C[C@H]1N[C@@](CC)(C(=O)OC)[C@H]2C(=O)N(C)C(=O)[C@@H]12)C(=O)Nc1ccc(F)cc1,17.4%,
CCCN(CCC)c1ccc(C(O)c2nnc(-c3ccccc3)o2)cc1 (stereo not drawn),,20.6 µM (active)
CC1CCC(NS(=O)(=O)c2ccc3c(c2)CC(=O)N3)CC1 (stereo not drawn),22.5%,
O=C(COC(=O)CCCN1C(=O)c2cccc3cccc(c23)C1=O)NC1CCS(=O)(=O)C1 (stereo not drawn),16.1%,
Cn1c(CNC(=O)c2ccco2)nnc1SCC(=O)N1CCN(c2ccccc2)CC1,-13.3%,
CCCN1C2CCCC1CC(NC(=O)c1cccc(OC)c1)C2 (stereo not drawn),-8.9%,
FC(F)(F)c1nc(-c2ccccc2)ncc1-c1nnnn1-c1ccccc1,,20.6 µM (active)
CCN1C(=O)[C@@H]2[C@@H](c3ccc(-c4ccc(OC)cc4)c(OC)c3)N3CCC[C@@]3(C(=O)OC)[C@@H]2C1=O,9.25%,
Cc1ccc(-n2nc3c(=O)n(C(C)C(=O)NCc4ccc5c(c4)OCO5)nc(C)c3c2C)cc1 (stereo not drawn),-19.3%,
COc1cc(N)c(Cl)cc1C(=O)OCC(=O)c1ccc2c(c1)NC(=O)CO2,,3.66 µM (active)
COc1ccc(Cn2c(=S)[nH]c3cc(C(=O)NCCCN4CCOCC4)ccc3c2=O)cc1,-1.8%,
Cc1ccccc1NC(=O)Nc1ccccc1N1CCCCC1,,18.3 µM (active)
c1ccc(-n2nnnc2NC2CCCCCC2)cc1,-0.841%,
CCOc1ccc(NC(=O)CCC(=O)N/N=C/c2ccc([N+](=O)[O-])s2)cc1,-21.4%,
CNC(=O)c1ccsc1NC(=O)c1ccc(S(=O)(=O)N2CCc3ccccc32)cc1,,18.4 µM (active)
Cc1cc(C)c(S(=O)(=O)N2CCC(C(=O)OCc3c(C)noc3C)CC2)c(C)c1,2.81%,

SMILES,"activity change, negative = inhibition",Potency
Cc1ccc(C(=O)CN2C(=O)NC3(CCOc4ccccc43)C2=O)s1 (stereo not drawn),17.1%,
O=C(CCC1CCCCC1)Nc1cc(C(F)(F)F)ccc1N1CCOCC1,-4.46%,
Cc1ccc(S(=O)(=O)NCC2CCC(C(=O)N3CCOCC3)CC2)cc1 (stereo not drawn),12.9%,
Nc1ccc(Oc2ccc(Cl)cc2)cc1,0.524%,
COc1ccc(S(=O)(=O)N2CCOC23CCN(S(=O)(=O)c2ccc([N+](=O)[O-])cc2)CC3)cc1,9.51%,
Cc1ccccc1Cn1c(=O)[nH]c2ccccc21,-14.6%,
CC1CC(C)CN(CCCNC(=O)c2csc3c2CCCCC3)C1 (stereo not drawn),-3.73%,
O=S(=O)(c1ccc(Cl)cc1)c1nc(-c2ccco2)oc1N1CCCCC1,-29%,
CCOC(=O)CSc1nc(N2CCOCC2)c2c(c1C#N)CC(C(C)C)OC2 (stereo not drawn),-13.9%,
C[C@H](NS(=O)(=O)c1ccc(Cl)cc1)C(=O)OCC(=O)N1CCOCC1,-8.58%,
CC(=O)c1sc(NC(=O)CCN2C(=O)C3CC=CCC3C2=O)nc1-c1ccccc1 (stereo not drawn),-10.9%,
COc1ccccc1C(CNC(=O)c1cccc(S(=O)(=O)Nc2ccc(F)cc2)c1)N(C)C (stereo not drawn),-1.22%,
COc1ccc(OC)c(C(=O)c2ccc(Cl)cc2)c1,0%,
COC(=O)c1cc(-c2cccs2)nc2ccccc12,2.19%,
CCC(C(=O)NCc1cccnc1)n1nc(C)c2sc3ccccc3c2c1=O (stereo not drawn),-1.1%,
O=c1[nH]c(NCCO)nnc1Cc1ccc(Cl)cc1,-2.82%,
CCC(CO)Oc1cc(NC(=O)c2ccc(Cl)cc2)c2ncn(C(C)C)c2c1 (stereo not drawn),0%,
Cc1ccc(CNC(=O)Cn2cnc3c(NCc4ccccc4)ncnc32)o1,-20.6%,
COc1ccc(-c2oc3ncnc(NCCCO)c3c2-c2ccc(OC)cc2)cc1,,18.3 µM (active)
COc1ccc(C2=NN(C(=O)CSc3nc(=O)n4ccc(C)cc4n3)C(c3ccc(C)cc3)C2)cc1 (stereo not drawn),-11.2%,
O=S(=O)(Nc1cc(Cl)ccc1N1CCOCC1)c1ccccc1Cl,-7.01%,
COc1ccc(S(=O)(=O)N2CCOCC2)cc1NC(=O)CSc1cc(C)ccc1C,-11.9%,
Cn1cccc1/C=N/NC(=O)CNc1cccc2ccccc12,,13 µM (active)
Cc1ccccc1C(=O)N1CCN(c2ccc(NC(=O)c3cccs3)cc2)CC1,,9.2 µM (active)
Cc1nc(NC(=O)c2cccc(Cl)c2)sc1-c1csc(Nc2cccc(Cl)c2)n1,-16.5%,

SMILES,"activity change, negative = inhibition",Potency
CCC(=O)Nc1nc(C)c(C(=O)Nc2cccc(Cl)c2)s1,4.34%,
COc1cccc(CC(=O)Nc2nc(-c3ccc(OC)c(OC)c3)cs2)c1,,25.9 µM (active)
CC(=O)c1ccc(N2CCN(C(=O)CCc3ccccc3)CC2)cc1,6.73%,
Cc1nnc(SCC(=O)N/N=C/c2cn(-c3ccccc3)nc2-c2ccc(F)cc2)n1-c1ccccc1,-7.68%,
O=C(Nc1ccc(Br)cn1)C1CCN(S(=O)(=O)c2cccs2)CC1,,5.8 µM (active)
COc1ccc(-n2c(SCC(=O)Nc3sc4c(c3C#N)CCCC4)nnc2-c2ccc(O)cc2)cc1,,18.4 µM (active)
Cc1nc(Cl)c2oc3ccccc3c2n1,2.76%,
Cc1cc(N/N=C/c2ccccc2F)c2ccccc2n1,4.96%,
CC1CCCCC1NCC(=O)Nc1ccccc1C(=O)Nc1ccccc1 (stereo not drawn),-2.06%,
COc1cccc(OC)c1C(=O)Nc1ccc(Cc2ccncc2)cc1,-9.05%,
O=C(C1CCCN(S(=O)(=O)c2ccccc2)C1)N1CCN(c2ccc(F)cc2)CC1 (stereo not drawn),,11.6 µM (active)
COc1ccccc1/C=N\Nc1cc(C)nc(-n2nc(C)cc2C)n1,,23.1 µM (active)
COc1cc(OC)c(C(=O)OC(C)C(=O)Nc2cc(C(F)(F)F)ccc2Cl)cc1OC (stereo not drawn),,14.6 µM (active)
Cc1ccc(NC(=O)C2CCN(S(=O)(=O)c3ccc4c(c3)NC(=O)CO4)CC2)cc1C,-9.24%,
CCOC(=O)CCCCCC(=O)Nc1ccc2c(c1)CC(=O)N([C@@H](C)CO)C[C@H](C)[C@@H](CN(C)Cc1ccccc1)O2,3.52%,
COc1ccccc1CNC(=O)C1CCN(c2nc3ccccc3o2)CC1,-24.9%,
COc1ccc(Cc2nnc(SCC(=O)N(c3ccccc3)C(C)C)n(N)c2=O)cc1,0.731%,
COc1ccc(C(=O)N2CCc3cc(OC)c(OC)cc3C2c2cccc([N+](=O)[O-])c2)cc1 (stereo not drawn),-3.07%,
Cc1ccc(NC(=O)COc2coc(CN3CCc4ccccc4C3)cc2=O)cc1Cl,4.56%,
Cc1ccc(N2C(=O)N3[C@@H]4c5ccccc5OC[C@@H]4[C@@H](c4ccccc4)[C@@]3(C)C2=O)cc1,-0.661%,
Cc1cccc(OCC(=O)NC(=S)Nc2ccccc2N2CCOCC2)c1,-5.56%,
CCCCNC(=O)c1ccccc1NC(=O)C1=C(C)OCCS1,1.59%,
O=C(CN1C(=O)NC2(CCCC2)C1=O)Nc1cc(C(F)(F)F)ccc1N1CCOCC1,0.372%,
